Where “and” joins values, the source holds several entries; their conditions need not be identical. Identical values can stand only once. Calls of active or inactive are those of the source.
How the values were obtained:
[1] = tested on: PRMT1 (protein arginine N-methyltransferase 1); assay: small molecules binding arginine methyltransferase PRMT1 – biochemical, small-molecule microarray, 635 nm fluorescence, primary screen (AID 1088); conditions: higher = more signal;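 note: binding of Prmt1 protein to compounds spotted on small-molecule microarray slides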
[2] = growth effects on S. cerevisiae YJM789 – YJM789 clinical isolate, OD600, 24 h, basal, primary screen (AID 1089); conditions: higher = more signal, called active from +8 up or from −8 down unless noted;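 note: growth of clinical yeast isolate S. cerevisiae YJM 789 seeded 1000 cells per well; test concentration not given here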
[3] = S. pombe growth modifiers, basal conditions – strain 972, OD600, 24 h, no modulator, primary screen (AID 1090);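 note: basal condition with compound alone and no growth modifier present; test concentration not given here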; conditions: S. pombe 972 growth; higher = more signal, called active from +8 up or from −8 down unless noted
[4] = budding yeast growth modifiers under rapamycin – strain BY4716, OD600, 96 h, primary screen (AID 1091); note: test concentration not given here; conditions: S. cerevisiae BY4716 + rapamycin; higher = more signal, called active from +8 up or from −8 down unless noted
[5] = target: Torsin-1A-interacting protein 2 (Homo sapiens) (UniProt Q8NFQ8); assay: small molecules binding lysate-expressed LULL1 – cell lysate, human LULL1 lysate, 635/667 nm fluorescence, primary screen (AID 1092); conditions: small-molecule microarray, hLULL1 lysate binding, 635 nm fluorescence; higher = more signal;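 note: probe is lysate of COS7 cells overexpressing human LULL1; score merges per-feature 667 nm fluorescence with signal-to-noise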
[6] = optical density change of DRC41 E. coli – strain DRC41, OD650, 24 h, E. coli filamentation project, primary screen (AID 1093);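 note: MC1000 strain lacking acrAB efflux and sulA so SOS filamentation is blocked; test concentration not given here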; conditions: E. coli DRC41 growth; higher = more signal, called active from +8 up or from −8 down unless noted
[7] = probe aLefty2 binding to arrayed compounds – biochemical, biotinylated probe, 635/667 nm fluorescence, primary screen (AID 1094); conditions: higher = more signal; small-molecule microarray, probe aLefty2, fluorescence unless noted;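 note: score merges spot fluorescence near 667 nm with spot signal-to-noise ratio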
[8] = tested on: Noggin (protein binding on small-molecule microarray); assay: small molecules binding Noggin protein – biochemical, 635/667 nm fluorescence, primary screen (AID 1095); conditions: 635 nm fluorescence, higher = more signal;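 note: score merges 667 nm feature fluorescence with signal to noise over triplicate slides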
[9] = target: Neurogenic locus notch homolog protein 3 (Homo sapiens) (UniProt Q9UM47); assay: small molecules binding NOTCH3 protein – biochemical, 635/667 nm fluorescence, primary screen (AID 1096); conditions: small-molecule microarray, 635 nm fluorescence, higher = more signal
[10] = probe aEGFR binding to arrayed compounds – biochemical, biotinylated probe, 635/667 nm fluorescence, primary screen (AID 1097); conditions: higher = more signal; small-molecule microarray, probe aEGFR, fluorescence unless noted;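 note: probe is a biotinylated anti-EGFR antibody binding compounds printed on slides; score combines fluorescence near 667 nm and signal to noise of each spot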
[11] = tested on: Plasmodium falciparum Sir2 (PF13_0152, Sir2A); assay: Plasmodium falciparum Sir2A binding compounds – biochemical, small-molecule microarray, 635 nm fluorescence, primary screen (AID 1098); conditions: fluorescence 635 nm, higher = more signal;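 note: score merges spot fluorescence intensity with its signal-to-noise ratio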
[12] = probe aDKK1 binding to arrayed compounds – biochemical, biotinylated probe, 635/667 nm fluorescence, primary screen (AID 1099); conditions: higher = more signal; small-molecule microarray, probe aDKK1, fluorescence unless noted;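 note: score merges 667nm spot fluorescence with signal to noise across triplicate slides; reference of the scale not given here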
[13] = probe aCHRDL2 binding to arrayed compounds – biochemical, biotinylated probe, 635/667 nm fluorescence, primary screen (AID 1100); conditions: higher = more signal; small-molecule microarray, probe aCHRDL2, fluorescence unless noted
[14] = change in splice reporter luminescence, either direction, cell-based, HEK293, spliceosome inhibition project, primary screen (AID 1101); conditions: HEK293 splicing luciferase reporter, 24 h; higher = more signal, called active from +8 up or from −8 down unless noted;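 note: HEK293 cells carrying a splicing-competent luciferase reporter gene; test concentration not given here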
[15] = target: Fibroblast growth factor 10 (Homo sapiens) (UniProt O15520); assay: compounds binding fibroblast growth factor 10 – biochemical, small-molecule microarray, 635 nm fluorescence, primary screen (AID 1102); conditions: FGF10 binding, fluorescence 635 nm, higher = more signal
[16] = tested on: glycogen synthase kinase-3 (GSK3A per assay name; protocol says GSK3B); assay: compounds binding glycogen synthase kinase-3 – biochemical, small-molecule microarray, 635 nm fluorescence, GSK3A, primary screen (AID 1103); conditions: fluorescence 635 nm, higher = more signal; note: the record names both GSK3A and GSK3B
[17] = target: Epidermal growth factor receptor (Homo sapiens) (UniProt P00533); assay: compounds binding epidermal growth factor receptor – biochemical, small-molecule microarray, 635 nm fluorescence, primary screen (AID 1104); conditions: EGFR binding, higher = more signal;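 note: score merges 667 nm emission intensity with spot signal to noise over triplicate slides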
[18] = target: Follistatin-related protein 3 (Homo sapiens) (UniProt O95633); assay: compounds binding follistatin-related protein 3 – biochemical, small-molecule microarray, 635 nm fluorescence, primary screen (AID 1105); conditions: FSTL3 binding, higher = more signal;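 note: score merges emission near 667 nm and signal to noise per printed spot across three slides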
[19] = target: Dickkopf-related protein 1 (Homo sapiens) (UniProt O94907); assay: small molecules binding DKK1 protein – biochemical, small-molecule microarray, 635 nm fluorescence scan, primary screen (AID 1106); conditions: higher = more signal;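 note: score merges emission near 667 nm with signal to noise over three replicate slides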
[20] = tested on: Inhibin beta A chain (activin A); assay: small molecules binding activin A – biochemical, small-molecule microarray, 635 nm fluorescence scan, primary screen (AID 1107); conditions: INHBA, higher = more signal;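 note: mouse activin A protein probed at 4.33 µg/mL on printed slides; score merges bound-protein fluorescence near 667 nm with spot signal-to-noise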

Sequence of Epidermal growth factor receptor (Homo sapiens) (P00533 whole entry, looked up): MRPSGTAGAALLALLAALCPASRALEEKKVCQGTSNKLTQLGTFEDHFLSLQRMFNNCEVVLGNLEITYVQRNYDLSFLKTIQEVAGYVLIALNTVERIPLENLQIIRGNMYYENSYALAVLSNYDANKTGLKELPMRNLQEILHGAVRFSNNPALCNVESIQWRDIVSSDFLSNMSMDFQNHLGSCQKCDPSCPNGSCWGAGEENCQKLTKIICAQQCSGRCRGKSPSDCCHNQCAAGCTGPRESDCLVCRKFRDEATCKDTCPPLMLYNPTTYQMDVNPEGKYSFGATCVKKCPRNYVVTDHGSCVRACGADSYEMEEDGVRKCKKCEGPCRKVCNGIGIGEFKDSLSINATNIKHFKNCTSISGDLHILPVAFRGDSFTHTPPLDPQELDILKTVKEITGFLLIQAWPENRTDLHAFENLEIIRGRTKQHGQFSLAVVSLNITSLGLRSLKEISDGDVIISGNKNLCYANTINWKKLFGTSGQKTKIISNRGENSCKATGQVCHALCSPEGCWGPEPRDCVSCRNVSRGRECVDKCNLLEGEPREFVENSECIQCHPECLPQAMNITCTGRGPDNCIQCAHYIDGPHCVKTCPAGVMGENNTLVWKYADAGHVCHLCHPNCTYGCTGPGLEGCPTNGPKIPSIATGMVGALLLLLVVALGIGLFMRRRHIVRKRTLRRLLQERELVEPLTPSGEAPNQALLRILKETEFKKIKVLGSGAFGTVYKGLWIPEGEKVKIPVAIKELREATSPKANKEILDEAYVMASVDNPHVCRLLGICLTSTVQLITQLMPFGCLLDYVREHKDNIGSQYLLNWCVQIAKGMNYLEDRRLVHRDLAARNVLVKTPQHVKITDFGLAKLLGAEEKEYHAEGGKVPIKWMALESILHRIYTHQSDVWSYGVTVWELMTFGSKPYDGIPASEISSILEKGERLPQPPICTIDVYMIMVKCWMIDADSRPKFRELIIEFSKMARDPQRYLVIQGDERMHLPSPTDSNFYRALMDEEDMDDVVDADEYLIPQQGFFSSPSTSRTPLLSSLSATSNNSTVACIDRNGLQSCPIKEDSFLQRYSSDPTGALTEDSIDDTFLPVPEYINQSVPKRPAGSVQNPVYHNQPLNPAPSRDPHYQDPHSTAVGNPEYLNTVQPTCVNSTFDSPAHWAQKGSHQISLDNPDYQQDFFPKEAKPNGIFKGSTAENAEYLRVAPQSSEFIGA
Sequence of Neurogenic locus notch homolog protein 3 (Homo sapiens) (Q9UM47 whole entry, looked up): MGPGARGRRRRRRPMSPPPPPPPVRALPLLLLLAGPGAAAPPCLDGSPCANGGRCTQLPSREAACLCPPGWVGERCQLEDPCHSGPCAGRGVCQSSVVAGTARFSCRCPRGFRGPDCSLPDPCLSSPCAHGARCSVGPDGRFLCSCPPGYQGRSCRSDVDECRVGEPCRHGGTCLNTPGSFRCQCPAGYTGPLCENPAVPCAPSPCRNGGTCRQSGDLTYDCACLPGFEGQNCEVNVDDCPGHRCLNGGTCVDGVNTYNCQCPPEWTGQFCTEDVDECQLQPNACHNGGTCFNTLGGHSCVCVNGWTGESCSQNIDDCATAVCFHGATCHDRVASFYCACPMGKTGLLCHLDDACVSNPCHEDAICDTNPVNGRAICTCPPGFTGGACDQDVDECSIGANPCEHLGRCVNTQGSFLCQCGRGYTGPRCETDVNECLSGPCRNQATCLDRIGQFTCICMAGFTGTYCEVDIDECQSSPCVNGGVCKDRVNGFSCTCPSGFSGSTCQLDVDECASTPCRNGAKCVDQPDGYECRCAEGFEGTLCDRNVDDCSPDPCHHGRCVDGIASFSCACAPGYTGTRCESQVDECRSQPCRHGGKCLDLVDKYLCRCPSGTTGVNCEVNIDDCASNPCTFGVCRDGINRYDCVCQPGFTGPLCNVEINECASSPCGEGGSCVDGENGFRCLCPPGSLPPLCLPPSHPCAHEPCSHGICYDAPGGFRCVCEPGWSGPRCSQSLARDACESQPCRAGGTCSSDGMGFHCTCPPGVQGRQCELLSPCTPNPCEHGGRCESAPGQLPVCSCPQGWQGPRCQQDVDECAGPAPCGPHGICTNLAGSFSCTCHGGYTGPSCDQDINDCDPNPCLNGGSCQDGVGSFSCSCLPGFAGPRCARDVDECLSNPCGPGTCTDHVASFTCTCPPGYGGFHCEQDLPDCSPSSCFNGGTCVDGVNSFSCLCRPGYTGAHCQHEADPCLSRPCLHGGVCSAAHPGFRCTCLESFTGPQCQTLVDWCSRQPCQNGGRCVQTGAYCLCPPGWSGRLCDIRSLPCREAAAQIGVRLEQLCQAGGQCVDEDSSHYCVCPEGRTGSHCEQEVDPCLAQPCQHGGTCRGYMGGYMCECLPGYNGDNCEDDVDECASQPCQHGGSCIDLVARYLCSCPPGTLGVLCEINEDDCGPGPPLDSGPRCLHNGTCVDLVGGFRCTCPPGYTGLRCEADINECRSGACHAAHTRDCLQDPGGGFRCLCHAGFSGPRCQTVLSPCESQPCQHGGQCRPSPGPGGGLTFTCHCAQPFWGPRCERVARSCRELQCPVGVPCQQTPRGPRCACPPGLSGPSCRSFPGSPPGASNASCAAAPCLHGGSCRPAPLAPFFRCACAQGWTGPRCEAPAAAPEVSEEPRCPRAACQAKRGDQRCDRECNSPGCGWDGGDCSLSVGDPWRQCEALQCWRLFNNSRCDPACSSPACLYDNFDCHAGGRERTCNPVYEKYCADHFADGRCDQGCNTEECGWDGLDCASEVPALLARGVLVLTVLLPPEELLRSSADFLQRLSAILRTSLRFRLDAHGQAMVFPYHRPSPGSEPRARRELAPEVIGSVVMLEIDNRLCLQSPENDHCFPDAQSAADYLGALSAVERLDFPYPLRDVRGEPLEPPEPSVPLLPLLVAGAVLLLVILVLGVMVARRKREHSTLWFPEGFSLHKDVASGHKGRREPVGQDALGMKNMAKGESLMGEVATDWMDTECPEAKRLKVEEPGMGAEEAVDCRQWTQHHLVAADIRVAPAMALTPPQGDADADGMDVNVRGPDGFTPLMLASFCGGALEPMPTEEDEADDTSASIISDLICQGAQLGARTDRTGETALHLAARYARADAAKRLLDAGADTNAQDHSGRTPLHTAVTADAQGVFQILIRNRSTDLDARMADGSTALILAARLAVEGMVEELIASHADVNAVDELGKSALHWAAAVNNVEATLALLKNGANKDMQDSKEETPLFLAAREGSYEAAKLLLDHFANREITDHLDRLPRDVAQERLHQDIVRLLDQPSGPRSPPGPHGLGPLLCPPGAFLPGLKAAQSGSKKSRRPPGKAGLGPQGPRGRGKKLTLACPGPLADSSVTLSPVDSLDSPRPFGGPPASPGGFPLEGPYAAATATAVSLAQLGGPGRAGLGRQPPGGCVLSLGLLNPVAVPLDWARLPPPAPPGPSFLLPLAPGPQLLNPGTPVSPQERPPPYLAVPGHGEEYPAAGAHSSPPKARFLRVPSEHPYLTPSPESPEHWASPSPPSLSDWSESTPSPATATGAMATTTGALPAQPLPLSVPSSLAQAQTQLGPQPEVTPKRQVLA
Sequence of Follistatin-related protein 3 (Homo sapiens) (O95633 whole entry, looked up): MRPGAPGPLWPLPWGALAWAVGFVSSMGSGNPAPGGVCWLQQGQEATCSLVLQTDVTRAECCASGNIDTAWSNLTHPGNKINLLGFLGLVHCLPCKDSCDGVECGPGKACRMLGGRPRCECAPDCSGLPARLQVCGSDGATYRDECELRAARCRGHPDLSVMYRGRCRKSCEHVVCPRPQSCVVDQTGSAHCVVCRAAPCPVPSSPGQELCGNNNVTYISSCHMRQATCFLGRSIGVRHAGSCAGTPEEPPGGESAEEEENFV
Sequence of Dickkopf-related protein 1 (Homo sapiens) (O94907 whole entry, looked up): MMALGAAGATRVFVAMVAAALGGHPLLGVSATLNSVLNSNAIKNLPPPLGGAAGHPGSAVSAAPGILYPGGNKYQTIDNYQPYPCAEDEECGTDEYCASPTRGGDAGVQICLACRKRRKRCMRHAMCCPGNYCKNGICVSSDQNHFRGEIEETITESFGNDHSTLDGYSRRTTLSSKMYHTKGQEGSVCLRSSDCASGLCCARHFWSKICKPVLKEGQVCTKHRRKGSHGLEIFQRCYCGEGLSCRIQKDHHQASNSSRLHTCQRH
Sequence of Fibroblast growth factor 10 (Homo sapiens) (O15520 whole entry, looked up): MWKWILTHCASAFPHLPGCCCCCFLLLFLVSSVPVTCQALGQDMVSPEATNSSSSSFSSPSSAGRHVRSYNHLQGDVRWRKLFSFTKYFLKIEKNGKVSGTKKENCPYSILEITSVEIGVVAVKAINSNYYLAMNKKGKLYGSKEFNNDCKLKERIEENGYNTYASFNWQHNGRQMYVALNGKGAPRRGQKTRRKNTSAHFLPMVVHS
Sequence of Torsin-1A-interacting protein 2 (Homo sapiens) (Q8NFQ8 whole entry, looked up): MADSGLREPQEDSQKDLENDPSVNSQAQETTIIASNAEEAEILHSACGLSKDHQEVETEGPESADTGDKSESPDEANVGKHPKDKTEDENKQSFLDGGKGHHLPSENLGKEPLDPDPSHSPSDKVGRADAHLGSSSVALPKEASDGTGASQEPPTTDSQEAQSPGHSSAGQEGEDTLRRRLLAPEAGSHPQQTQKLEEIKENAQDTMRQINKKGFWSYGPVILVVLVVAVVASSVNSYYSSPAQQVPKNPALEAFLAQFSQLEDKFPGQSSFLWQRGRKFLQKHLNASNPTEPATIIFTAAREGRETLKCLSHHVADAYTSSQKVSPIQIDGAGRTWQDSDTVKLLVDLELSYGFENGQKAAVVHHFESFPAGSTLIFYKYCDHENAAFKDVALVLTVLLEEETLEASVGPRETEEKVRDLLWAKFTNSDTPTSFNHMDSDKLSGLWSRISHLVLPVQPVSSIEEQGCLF

| SMILES | composite z-score [1] | z-score [2] | z-score [3] | z-score [4] | composite z-score [5] | z-score [6] | composite z-score [7] | composite z-score [8] | composite z-score [9] | composite z-score [10] | composite z-score [11] | composite z-score [12] | composite z-score [13] | z-score [14] | composite z-score [15] | composite z-score [16] | composite z-score [17] | composite z-score [18] | composite z-score [19] | composite z-score [20] |
| --- | --- | --- | --- | --- | --- | --- | --- | --- | --- | --- | --- | --- | --- | --- | --- | --- | --- | --- | --- | --- |
| CCc1cc2c(nc1CC)CCN(CCC(C)=NOC)C2 | 0.766 | 0.259 (inactive) | -1.54 (inactive) | -0.21 (inactive) | 0.839 | -0.0797 (inactive) | 0.327 | 0.601 | 0.0855 | 0.0631 | 0.0885 | -0.112 | 0.662 | 0.0386 (inactive) | 0.179 | 0.344 | 0.961 | 0.763 | 0.755 | 1.66 |
| COC(=O)[C@@]1(Cc2ccccc2)[C@H]2c3cc(C(=O)N(C)C)[nH]c3C[C@H]2CN1C(=O)c1ccccc1 | -0.94 | 0.0969 (inactive) | 0.8 (inactive) | 0.98 (inactive) | 0.745 | -0.482 (inactive) | -0.0238 | -1.23 | -0.984 | -0.116 | 0.45 | 0.425 | 0.709 | 0.454 (inactive) | -0.36 | -1.15 | -0.649 | -1.32 | -1.06 | 1.02 |
| C=C(CC1(C(C)NP(=O)(c2ccccc2)c2ccccc2)CC1)c1ccccc1 (stereo not given) | 0.144 | -1.47 (inactive) | -5.37 (inactive) | -3 (inactive) | 3.44 | -0.74 (inactive) | -0.119 | -0.344 | 0.673 | -0.135 | 0.742 | 0.364 | 0.803 | -4.59 (inactive) | 0.623 | 0.0363 | -0.636 | -0.0868 | -0.237 | 0.853 |
| COC(=O)[C@H]1[C@@H](O)[C@@]2(O)c3c(OC)cc(OC)cc3O[C@@]2(c2ccc(OC)cc2)[C@@H]1c1ccccc1 | 0.002 | -0.543 (inactive) | -2.36 (inactive) | 0.118 (inactive) | 0.485 | 0.449 (inactive) | -0.221 | 0.782 | 0.708 | -0.0714 | 0.373 | -0.193 | -0.482 | -1.89 (inactive) | 0.384 | 0.586 | 0.628 | 0.554 | 0.962 | 0.0587 |
| CCOC(=O)[C@H]1CC=C2C(=O)Oc3ccccc3[C@@H]21 | -0.162 | -1.73 (inactive) | -5.83 (inactive) | -1.99 (inactive) | 1.55 | -0.0576 (inactive) | -0.134 | -1.09 | 0.0681 | -0.174 | -0.283 | -0.295 | 0.521 | -0.0119 (inactive) | -0.375 | -0.45 | -0.695 | -0.77 | -1.06 | 0.0965 |
| c1ccc(-c2cc3c(nc2-c2ccccc2)CCNC3)cc1 | -0.93 | 0.52 (inactive) | 0.538 (inactive) | 2.17 (inactive) | -0.908 | -0.0201 (inactive) | -0.0831 | 0.297 | -0.73 | -0.238 | 0.035 | -0.193 | -0.165 | -0.326 (inactive) | -0.757 | -0.598 | -0.0212 | -0.419 | -0.419 | 1.09 |
| COC(=O)[C@@]1(Cc2ccccc2)[C@H]2c3cc(C(=O)N(C)C)n(C)c3C[C@H]2CN1C(=O)c1ccccc1 | -0.0444 | 0.16 (inactive) | 0.923 (inactive) | 0.462 (inactive) | 3.35 | 0.0234 (inactive) | 0.402 | -0.73 | -0.0403 | -0.0391 | 1.5 | -0.0842 | 0.836 | -0.806 (inactive) | 0.358 | -0.214 | 0.0444 | -0.443 | -0.631 | 1.09 |
| COc1cc2c(cc1O)C=[N+](C)CC2 | -0.592 | -1.76 (inactive) | -0.412 (inactive) | -1.25 (inactive) | -0.496 | -0.695 (inactive) | 0.0571 | 0.425 | -0.102 | -0.0967 | 0.136 | 0.148 | -0.0058 | 0.131 (inactive) | 0.668 | -0.11 | -0.414 | 0.137 | -0.14 | 1.35 |
| CC1N(P(=O)(c2ccccc2)c2ccccc2)CC(O)(c2ccccc2)CC12CC2 (stereo not given) | 0.453 and -1.07 | 0.401 (inactive) and -2.96 (inactive) | 0.614 (inactive) and -1.46 (inactive) | 0.973 (inactive) and 0.0418 (inactive) | 3.87 and 3.05 | -0.476 (inactive) and -0.172 (inactive) | 0.084 and 0.644 | -1.15 and -1.06 | -1.14 and -0.154 | -0.0565 and 0.174 | 0.639 and 0.752 | -0.135 and 1 | 0.938 and 1.14 | 0.255 (inactive) and -4.15 (inactive) | -0.115 and 0.145 | -0.0785 and -0.283 | -0.678 and 0.158 | -1.67 and -0.931 | -0.657 and -0.814 | 0.388 and 1.1 |
| COC(=O)[C@H]1[C@H](c2ccccc2)C(=O)[C@]2(O)c3ccccc3O[C@@]12c1ccccc1 | -0.371 | -1.36 (inactive) | -0.83 (inactive) | -0.713 (inactive) | 0.582 | 0.0043 (inactive) | -0.267 | 0.372 | 0.667 | -0.12 | 0.219 | -0.291 | -0.463 | -1.58 (inactive) | 0.37 | 0.423 | 0.437 | 0.419 | 0.314 | -0.228 |
| COC(=O)NCC=Cc1nc(CCC=CC(=O)O[C@H]2CC3CC(=O)O[C@@H](C=CCC(C)C)C[C@@H]4CC[C@H](C)[C@@H](C[C@@H](OC)C[C@H](C2)O3)O4)co1 | -1.35 | -1.77 (inactive) | -4.74 (inactive) | -0.209 (inactive) | -0.562 | 0.162 (inactive) | -0.174 | -0.593 | -2 | -0.201 | -0.466 | -0.445 | -0.42 | 0.659 (inactive) | -0.512 | -1.21 | -0.633 | -0.65 | -0.447 | 0.846 |
| C[C@H]1O[C@H]2C3=C(C(=O)[C@@H]4O[C@@H]4[C@@H]3O)[C@@H]1[C@@H]1[C@@H](C)OC=C3[C@@H](O)[C@H]4O[C@H]4C(=O)[C@]312 | -1.42 | -1.16 (inactive) | -0.568 (inactive) | -0.584 (inactive) | -0.697 | -0.529 (inactive) | -0.166 | -0.394 | -1.62 | -0.0238 | -0.373 | -0.416 | -0.399 | -1.89 (inactive) | -0.131 | -0.572 | -0.132 | -0.727 | 0.133 | 0.38 |
| CCCc1cc2c(n1Cc1cccc(Cl)c1)C(C)C1CN(C(=O)c3ccccc3)C(C)(C(=O)OC)C21 (stereo not given) | -0.287 | -0.319 (inactive) | 0.431 (inactive) | 0.282 (inactive) | 3.21 | -0.449 (inactive) | 0.411 | -0.146 | 1.11 | 0.118 | 0.922 | 1.37 | 1.54 | -3.44 (inactive) | 0.368 | 0.146 | -0.458 | -0.0989 | -1.61 | 1.24 |
| CCCC[C@@H]1C[C@H]1[C@@H](NP(=O)(c1ccccc1)c1ccccc1)c1ccc(Cl)cc1 | -0.571 | -0.513 (inactive) | -10.8 (active) | 0.0654 (inactive) | 0.748 | -0.412 (inactive) | 0.195 | -1.67 | -0.582 | -0.263 | -0.168 | 0.294 | 0.988 | -3.54 (inactive) | -0.668 | -0.924 | -1.5 | -1.57 | -0.818 | 1.18 |
| C[C@@H]1Cc2c(cnc3c2CN(C)CC3)CO1 | -0.377 | -0.0303 (inactive) | -0.591 (inactive) | -0.582 (inactive) | -0.0214 | 0.262 (inactive) | -0.153 | 0.603 | -0.78 | 0.0255 | 0.0529 | -0.228 | -0.368 | -0.377 (inactive) | 0.32 | -0.117 | 1.15 | 0.336 | 0.662 | 1.09 |
| OCc1ccc(C2=CC(c3cccs3)N(Cc3cccc(OC(F)(F)F)c3)CC2)cc1 (stereo not given) | 1.08 | -0.583 (inactive) | -3.83 (inactive) | 4.58 (inactive) | 1.1 | 0.398 (inactive) | -0.145 | 0.257 | 0.0155 | -0.1 | 0.916 | -0.236 | -0.0613 | -1.18 (inactive) | -0.0615 | -0.123 | -0.0657 | 0.107 | 0.0824 | 1.18 |

Reference: PubChem BioAssay
